Growth data for 14 compounds are collected here from PubChem BioAssay (NCI).

Several values for one entry are separate records, joined by “and”; a condition that tells them apart may be missing. Identical values can stand only once. About 83,000 compounds went through this panel and 20% of them were active in at least one assay; those are over-represented in the sample as a whole.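 Negative percent growth values reflect cell death: -40 means 40% of the cells present at the start died, and -100 means all died.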 Activity calls are given as the source filed them. The calls were made as follows: active = growth percent below 10; inactive = the rest.

This experiment has as its system HOP-92 NSCLC. Nature of the experiment: NCI-60 one-dose screen, 48 h (100 = growth as untreated, 0 = no growth, -100 = all killed). The note with it: 10 µM unless noted.
On to `C=C[C@]1(C)C=C2CC[C@@H]3C(C)(C)C(=O)CC[C@@]3(C)[C@@H]2CC1`, for which the growth was 97.7% (inactive). Take `CN(C)CC1(C)Cc2ccsc2C1O` (centres undefined): the growth was 101% (inactive) and 108% (inactive). As for `CCN(CC)/C([O-])=c1\cccc\c1=C1\N=C(c2ccccc2)N=C1[n+]1ccc(-c2ccccc2)cc1`, the figure is 86.7% (inactive); as for `Cc1oc2c(Cc3ccc(NC(=O)c4ccc(Cl)cc4)cc3)ncnc2c1C(=O)NO`, 125% (inactive). Next, `COc1cc(CNC(=O)CCCC/C=C/C(C)C)ccc1O`: 84.4% (inactive); `CC1=C2[C@@H](CC1)[C@]1(C)O[C@@](C(C)C)(C[C@H]1OC(=O)CO)[C@H]2OC(=O)C1CC1c1ccccc1` (some centres undefined): 87.3% (inactive).

Regarding `O=C1OCC2=C1C(c1cccc(C(F)(F)F)c1)c1cc3c(cc1N2CCO)CCC3` (centres undefined), the growth was 64.2% (inactive). Next, `COc1ccc(/C=N/C2=C(C#N)C(c3ccccc3)c3c(ccc4ccccc34)O2)cc1` (centres undefined): 53.9% (inactive); `O=C(CCl)N(O)c1ccc(/C=C/c2ccccc2)cc1`: 81.8% (inactive); `N#C/C(=C\c1ccc(Br)cc1)n1nnc2c(F)cccc21`: 19.2% (inactive).

As to `O=C(/C=C/c1ccccc1)c1cccs1`, the growth is 79.3% (inactive). As for `COc1ccc(Nc2nn3c(SCC(=O)c4ccc(C)cc4)nnc3s2)cc1`, the figure is 83.4% (inactive); as for `CN(Cc1ccccc1)c1nc(Cl)c(C2CC(c3ccc4c(c3)OCO4)=NN2c2cc(Cl)cc(Cl)c2)s1` (centres undefined), 99% (inactive). As for `Cc1nnc(NS(=O)(=O)c2ccc(N=Nc3ccc(N)nc3N)cc2)s1`, the figure is 95.5% (inactive).
